Assay results from PubChem BioAssay AID2284092 (EPA ToxCast).
The source made the active and inactive calls. The calls were made as follows: active = hit-call score of the fitted dose curve at least 0.9, where 1 is the maximum; inactive = score below 0.9.

Molecular target: Glycogen synthase kinase-3 beta (Homo sapiens) (UniProt P49841)
Assay: ERF_FR_ENZ_hGSK3b: Eurofins (ERF) Enzymatic Radiometric [Km ATP] KinaseProfiler LeadHunter Assay for human GSK3beta (GSK3B) CMGC Kinase
Method: ERF_FR_ENZ_hGSK3b is a biochemical, single-readout assay that uses extracted gene-proteins in a cell-free assay. Measurements were taken 1.5 hour after chemical dosing in a 96-well plate. See GSK3beta Human CMGC Kinase Enzymatic LANCE Assay [Km ATP], Cerep.ERF_FR_ENZ_hGSK3b is an assay component calculated from the ERF_FR_ENZ_hGSK3b assay. It is designed to measure enzyme activity using a type of enzyme reporter as detected by fluorescence intensity with LANCE technology.Data from the assay component ERF_FR_ENZ_hGSK3b was analyzed at the assay endpoint, ERF_FR_ENZ_hGSK3b, in the positive analysis fitting direction relative to DMSO as the negative control and baseline of activity. Using a type of enzyme reporter, loss-of-signal activity can be used to understand changes in enzymatic activity as they relate to gene GSK3B. To generalize the intended target to other relatable targets, this assay endpoint is annotated to the kinase intended target family, where the subfamily is serine/threonine kinase.
GSK3b (h) is incubated with 8 mM MOPS pH 7.0, 0.2 mM EDTA, 20 uM […](p) EDEEE (phospho GS2 peptide), 10 mM MgAcetate and [gamma-33P]-ATP (specific activity and concentration as required). The reaction is initiated by the addition of the Mg/ATP mix. After incubation for 40 minutes at room temperature, the reaction is stopped by the addition of phosphoric acid to a concentration of 0.5%. […]

Glycogen synthase kinase-3 beta (Homo sapiens), sequence (P49841 whole entry, looked up): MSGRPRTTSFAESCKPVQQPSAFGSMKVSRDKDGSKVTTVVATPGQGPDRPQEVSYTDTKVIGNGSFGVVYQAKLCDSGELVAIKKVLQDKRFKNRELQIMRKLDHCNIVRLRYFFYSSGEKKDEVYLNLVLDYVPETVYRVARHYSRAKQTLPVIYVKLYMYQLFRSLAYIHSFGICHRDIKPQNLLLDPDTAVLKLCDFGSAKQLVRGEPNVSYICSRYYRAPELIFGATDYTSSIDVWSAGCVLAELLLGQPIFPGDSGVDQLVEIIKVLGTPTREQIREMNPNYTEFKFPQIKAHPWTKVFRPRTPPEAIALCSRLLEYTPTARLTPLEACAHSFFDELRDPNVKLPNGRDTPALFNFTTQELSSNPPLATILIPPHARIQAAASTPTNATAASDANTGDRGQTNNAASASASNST

SMILES	AC50
O=C(/C=C/c1ccc(O)cc1)CC(=O)/C=C/c1ccc(O)cc1	2140 nM (active)
